# Where “and” joins values, the source holds several entries; their conditions need not be identical. Equal entries are not always repeated. Some structures have more than one record in an assay (separate samples or runs), and their calls can disagree. Calls of active or inactive are those of the source.
# Assays:
# [1] = tested on: PRMT1 (protein arginine N-methyltransferase 1); test: PRMT1 binders on small-molecule microarrays, primary screen, biochemical, small-molecule microarray, 635 nm fluorescence (AID 1088); conditions: small-molecule microarray binding, higher = more signal;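 also: binding of Prmt1 protein to compounds spotted on small-molecule microarray slides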
# [2] = yeast growth modulation, basal conditions, primary screen, YJM789 clinical isolate, OD600, 24 h (AID 1089);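 also: growth of clinical yeast isolate S. cerevisiae YJM 789 seeded 1000 cells per well; test concentration not given here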; conditions: S. cerevisiae YJM789 growth, higher = more signal, called active from +8 up or from −8 down
# [3] = fission yeast growth modulation, primary screen, strain 972, OD600, 24 h, no modulator (AID 1090);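 also: basal condition with compound alone and no growth modifier present; test concentration not given here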; conditions: S. pombe 972 growth, higher = more signal, called active from +8 up or from −8 down
# [4] = S. cerevisiae growth modulation with rapamycin, primary screen, strain BY4716, OD600, 96 h (AID 1091); conditions: higher = more signal, called active from +8 up or from −8 down; also: test concentration not given here
# [5] = target: Torsin-1A-interacting protein 2 (Homo sapiens) (UniProt Q8NFQ8); test: LULL1 binders on small-molecule microarray, primary screen, cell lysate, human LULL1 lysate, 635/667 nm fluorescence (AID 1092); conditions: hLULL1 lysate binding, 635 nm fluorescence, higher = more signal;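 also: probe is lysate of COS7 cells overexpressing human LULL1; score merges per-feature 667 nm fluorescence with signal-to-noise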
# Chain of Torsin-1A-interacting protein 2 (Homo sapiens) (Q8NFQ8 whole entry, looked up): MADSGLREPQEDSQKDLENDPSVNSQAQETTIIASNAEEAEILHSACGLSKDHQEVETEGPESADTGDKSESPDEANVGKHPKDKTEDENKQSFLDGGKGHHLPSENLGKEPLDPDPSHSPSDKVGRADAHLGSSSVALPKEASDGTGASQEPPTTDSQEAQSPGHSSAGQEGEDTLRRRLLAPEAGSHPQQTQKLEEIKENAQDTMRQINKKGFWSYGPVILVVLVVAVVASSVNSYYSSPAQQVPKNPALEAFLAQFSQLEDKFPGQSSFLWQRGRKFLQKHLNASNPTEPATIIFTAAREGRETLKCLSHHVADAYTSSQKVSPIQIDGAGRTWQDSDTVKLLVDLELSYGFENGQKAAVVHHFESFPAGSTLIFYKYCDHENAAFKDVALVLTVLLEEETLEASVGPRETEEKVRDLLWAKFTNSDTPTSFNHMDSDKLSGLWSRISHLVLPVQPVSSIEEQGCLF
# [6] = E. coli growth modulation, two-sided OD650, primary screen, E. coli filamentation project, strain DRC41, 24 h (AID 1093); conditions: OD650, 24 h, higher = more signal, called active from +8 up or from −8 down;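 also: MC1000 strain lacking acrAB efflux and sulA so SOS filamentation is blocked; test concentration not given here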
# [7] = small-molecule microarray binders of probe aLefty2, primary screen, biochemical, biotinylated probe, 635/667 nm fluorescence (AID 1094); conditions: higher = more signal;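 also: score merges spot fluorescence near 667 nm with spot signal-to-noise ratio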
# [8] = tested on: Noggin (protein binding on small-molecule microarray); test: Noggin binders on small-molecule microarray, primary screen, biochemical, 635/667 nm fluorescence (AID 1095); conditions: 635 nm fluorescence, higher = more signal;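 also: score merges 667 nm feature fluorescence with signal to noise over triplicate slides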
# [9] = target: Neurogenic locus notch homolog protein 3 (Homo sapiens) (UniProt Q9UM47); test: NOTCH3 binders on small-molecule microarray, primary screen, biochemical, 635/667 nm fluorescence (AID 1096); conditions: NOTCH3 binding, 635 nm fluorescence, higher = more signal
# Chain of Neurogenic locus notch homolog protein 3 (Homo sapiens) (Q9UM47 whole entry, looked up): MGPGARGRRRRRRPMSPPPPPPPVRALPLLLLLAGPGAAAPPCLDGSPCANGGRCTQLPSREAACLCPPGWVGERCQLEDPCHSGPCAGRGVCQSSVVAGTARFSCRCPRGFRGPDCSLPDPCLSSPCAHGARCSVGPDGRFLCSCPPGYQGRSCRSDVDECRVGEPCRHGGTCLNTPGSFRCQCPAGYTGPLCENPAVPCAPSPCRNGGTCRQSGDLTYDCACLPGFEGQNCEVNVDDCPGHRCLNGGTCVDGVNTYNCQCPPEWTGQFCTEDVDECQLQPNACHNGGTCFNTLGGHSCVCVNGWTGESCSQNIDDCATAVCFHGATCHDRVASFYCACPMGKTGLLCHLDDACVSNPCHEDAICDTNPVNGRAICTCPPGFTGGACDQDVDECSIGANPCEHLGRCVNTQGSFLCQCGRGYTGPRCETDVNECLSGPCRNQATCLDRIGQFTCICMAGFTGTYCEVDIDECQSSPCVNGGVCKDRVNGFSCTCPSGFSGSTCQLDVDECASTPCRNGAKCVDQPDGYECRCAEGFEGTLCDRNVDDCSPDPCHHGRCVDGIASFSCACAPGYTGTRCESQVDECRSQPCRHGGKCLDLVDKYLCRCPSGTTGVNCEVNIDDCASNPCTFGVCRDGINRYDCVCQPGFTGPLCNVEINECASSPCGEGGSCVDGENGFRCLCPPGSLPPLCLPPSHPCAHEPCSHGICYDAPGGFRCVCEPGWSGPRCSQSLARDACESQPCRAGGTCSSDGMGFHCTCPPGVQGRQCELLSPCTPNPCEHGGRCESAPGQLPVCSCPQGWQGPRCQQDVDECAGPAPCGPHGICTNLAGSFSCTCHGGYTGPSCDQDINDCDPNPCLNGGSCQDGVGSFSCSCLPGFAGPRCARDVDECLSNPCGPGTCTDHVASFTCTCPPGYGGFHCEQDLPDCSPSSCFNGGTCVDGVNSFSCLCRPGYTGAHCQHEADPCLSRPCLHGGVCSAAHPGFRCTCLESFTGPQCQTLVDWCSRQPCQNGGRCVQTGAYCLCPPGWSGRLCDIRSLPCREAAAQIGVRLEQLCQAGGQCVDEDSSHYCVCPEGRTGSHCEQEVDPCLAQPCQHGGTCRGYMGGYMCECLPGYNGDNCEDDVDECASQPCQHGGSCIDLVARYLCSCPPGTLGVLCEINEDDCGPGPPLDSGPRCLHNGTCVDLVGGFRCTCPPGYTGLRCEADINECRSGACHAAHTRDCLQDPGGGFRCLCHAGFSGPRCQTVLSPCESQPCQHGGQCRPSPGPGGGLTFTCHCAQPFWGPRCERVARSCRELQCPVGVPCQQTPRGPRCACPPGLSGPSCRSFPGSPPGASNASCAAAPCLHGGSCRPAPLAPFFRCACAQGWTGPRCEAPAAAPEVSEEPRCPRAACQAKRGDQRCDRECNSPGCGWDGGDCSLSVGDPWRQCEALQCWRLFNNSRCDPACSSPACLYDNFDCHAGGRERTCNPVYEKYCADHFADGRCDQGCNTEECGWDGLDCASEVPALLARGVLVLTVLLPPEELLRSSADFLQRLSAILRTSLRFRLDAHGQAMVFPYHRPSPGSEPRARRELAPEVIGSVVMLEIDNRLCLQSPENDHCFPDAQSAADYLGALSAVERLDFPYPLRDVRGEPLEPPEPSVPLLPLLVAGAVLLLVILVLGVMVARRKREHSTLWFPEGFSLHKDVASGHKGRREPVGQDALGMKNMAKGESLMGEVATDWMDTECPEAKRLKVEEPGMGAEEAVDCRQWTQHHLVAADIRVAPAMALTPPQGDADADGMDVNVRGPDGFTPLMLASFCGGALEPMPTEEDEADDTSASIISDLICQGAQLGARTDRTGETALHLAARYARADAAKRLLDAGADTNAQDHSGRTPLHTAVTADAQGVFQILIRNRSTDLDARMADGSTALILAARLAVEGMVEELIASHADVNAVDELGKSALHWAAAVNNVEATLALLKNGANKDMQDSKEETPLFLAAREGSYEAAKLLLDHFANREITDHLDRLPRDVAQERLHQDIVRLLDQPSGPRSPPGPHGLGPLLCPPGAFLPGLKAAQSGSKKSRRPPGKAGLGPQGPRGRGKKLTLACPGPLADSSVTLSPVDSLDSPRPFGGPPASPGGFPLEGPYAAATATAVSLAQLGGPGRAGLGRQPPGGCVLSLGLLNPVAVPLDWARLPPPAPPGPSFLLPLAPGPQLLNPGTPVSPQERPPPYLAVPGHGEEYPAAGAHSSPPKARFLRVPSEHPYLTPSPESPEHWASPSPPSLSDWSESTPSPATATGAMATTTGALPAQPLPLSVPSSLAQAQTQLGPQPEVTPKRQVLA
# [10] = small-molecule microarray binders of probe aEGFR, primary screen, biochemical, biotinylated probe, 635/667 nm fluorescence (AID 1097); conditions: higher = more signal;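 also: probe is a biotinylated anti-EGFR antibody binding compounds printed on slides; score combines fluorescence near 667 nm and signal to noise of each spot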
Structure (SMILES),composite z-score [1],z-score [2],z-score [3],z-score [4],composite z-score [5],z-score [6],composite z-score [7],composite z-score [8],composite z-score [9],composite z-score [10]
CC(CO)N1C(=O)[C@@H]2C3C(=O)OCCC=C[C@H]3OC23C=CCN(Cc2ccccc2)C(=O)[C@@H]13 (stereo not given in full),-0.477 and -0.385,0.814 (inactive) and -0.448 (inactive),-0.326 (inactive) and -1.08 (inactive),1.53 (inactive) and -0.42 (inactive),1.16 and 0.0845,1.3 (inactive) and 1.67 (inactive),-0.0216 and -0.0449,-1.05 and -0.529,-0.36 and -0.377,-0.196 and -0.221
CC(C)[Si]1(C(C)C)OCc2cc(CCCc3cc4c(c(CCc5ccccc5)n3)[Si](C(C)C)(C(C)C)OC4)nc(CCc3ccccc3)c21,0.393 and 0.722,0.873 (inactive) and 0.702 (inactive),-19.7 (active) and 0.733 (inactive),-1.25 (inactive) and 0.323 (inactive),0.227 and 0.364,2.13 (inactive) and -1.16 (inactive),-0.128 and -0.0479,-0.0022 and 0.42,-0.604 and 0.721,-0.157 and -0.0594
CCOC(=O)C[C@H]1[C@H](OC(=O)c2ccccc2-c2ccccc2)[C@@H](NC(=O)Cc2ccc(OC)cc2)c2cc(OCCCO)ccc2N1C(=O)Cc1ccc(OC)cc1,0.407 and -0.949,-0.0142 (inactive) and -0.0701 (inactive),-0.572 (inactive) and 0.18 (inactive),0.843 (inactive) and 0.39 (inactive),1.46 and -0.199,2.39 (inactive) and -0.335 (inactive),0.139 and -0.176,0.0766 and -0.182,0.784 and -0.204,0.0084 and -0.142
CC(C)CCN1CCc2nc(-c3ccccc3)c3c(c2C1)CO[C@@H](C)C3,0.837,-0.334 (inactive),-0.519 (inactive),0.622 (inactive),1.8,0.825 (inactive),-0.0641,0.444,0.922,-0.0578
C=C[C@@H](OC)[C@H](O)c1ccc(OC)c(O)c1,0.852 and -0.645,-0.722 (inactive) and -0.94 (inactive),-0.322 (inactive) and -0.469 (inactive),-0.116 (inactive) and -0.423 (inactive),-0.1 and -0.81,0.77 (inactive) and 1.76 (inactive),-0.17 and -0.109,0.941 and 0.0939,-0.233 and -1.14,-0.277 and -0.33
COc1ccc(COC(=O)NN=C2C[C@@H](O)[C@@H](O)[C@@H]3[C@@H]4C(=O)N(C(C)(C)C)C(=O)[C@@H]4CC[C@H]23)cc1,1.28,-1.76 (inactive),-1.05 (inactive),-0.715 (inactive),2.14,-0.0531 (inactive),-0.277,0.468,0.469,-0.132
CC(C)=NO[C@@H](C)c1cc(-c2c(C)cc(C)cc2C)no1,-0.389,-0.166 (inactive),-3.55 (inactive),-0.0423 (inactive),0.168,-0.272 (inactive),-0.122,0.412,-0.434,-0.101
C=CCN(CCCC)C(=O)C(c1cccs1)N(CCOCCO)C(=O)/C=C\C(=O)O (stereo not given),-1.08 and 0.596,-1.98 (inactive) and -1.34 (inactive),-0.745 (inactive) and -0.342 (inactive),-0.604 (inactive) and -0.397 (inactive),0.657 and 2.51,1.02 (inactive) and 1.45 (inactive),-0.145 and -0.139,-1.73 and -0.798,-0.852 and -0.503,-0.236 and -0.148
C=C[C@@H](OC)[C@H](O)c1ccc(OCCO)cc1,0.194 and -0.0886,-0.0303 (inactive) and -2.64 (inactive),0.331 (inactive) and -1.68 (inactive),-0.603 (inactive) and -0.883 (inactive),1.5 and -0.567,-0.443 (inactive) and 2.25 (inactive),-0.0466 and -0.0666,-0.902 and -0.131,-0.19 and -0.876,-0.383 and -0.265
CC(C)CON=C1C[C@@H](O)[C@@H](O)[C@@H]2[C@@H]3C(=O)N(c4cccc(Oc5ccccc5)c4)C(=O)[C@@H]3CC[C@H]12,0.973,0.097 (inactive),0.561 (inactive),-0.54 (inactive),0.897,1.04 (inactive),-0.136,0.318,0.951,-0.0549
C=CCN(C(=O)C1N(CCOCCO)C(=O)C2C(C(=O)O)C3C=CC21O3)C(C)(C)C (stereo not given),-1.26 and -0.124,-0.419 (inactive) and -0.683 (inactive),-0.378 (inactive) and -0.505 (inactive),-0.357 (inactive) and -0.658 (inactive),-1.29 and -1.44,0.389 (inactive) and 0.267 (inactive),-0.251 and -0.197,-2.02 and -1.83,-1.49 and -0.757,-0.323 and -0.241
CC(CO)N1C(=O)[C@@H]2C3C(=O)OCCC=C[C@H]3OC23C=CCN(CCN2CCOCC2)C(=O)[C@@H]13 (stereo not given in full),-0.353 and 1.34,0.517 (inactive) and -1.32 (inactive),-0.0581 (inactive) and -1.22 (inactive),0.565 (inactive) and -0.233 (inactive),-0.634 and 3.22,-0.381 (inactive) and -0.16 (inactive),-0.186 and 0.166,-0.0409 and 0.0947,0.331 and 0.465,-0.207 and -0.0046
CCOC(=O)C[C@H]1[C@H](OC(=O)c2ccccc2-c2ccccc2)[C@@H](NC(=O)c2ccccc2)c2cc(OCCCO)ccc2N1C(=O)c1ccc2ccccc2n1,-0.0222 and 1.19,-0.0469 (inactive) and -0.78 (inactive),-0.19 (inactive) and 0.209 (inactive),-0.0952 (inactive) and 0.0526 (inactive),0.549 and 1.01,1.02 (inactive) and -0.728 (inactive),-0.0437 and 0.0212,0.357 and 0.843,0.481 and 0.737,0.0323 and -0.0815
C[C@@H]1CC[C@@H](C(=O)O)N[C@H]1c1ccc(-c2ccco2)cc1,1.06,0.804 (inactive),-0.383 (inactive),-0.476 (inactive),0.534,-0.0778 (inactive),0.0331,1.26,0.945,-0.115
CCOC(=O)c1ccc(NC(=O)O[C@H]2[C@H](OC(=O)Nc3ccccc3)[C@@H](OC(=O)Nc3ccccc3)[C@@H](OC)O[C@@H]2CO)cc1,1.53 and 1.54,1.77 (inactive) and 1.97 (inactive),1.07 (inactive) and 1.71 (inactive),4.37 (inactive) and 7.27 (inactive),3.22 and 3.23,-0.221 (inactive) and -1 (inactive),0.244 and 0.0626,0.893 and 0.71,1.02 and 1.08,0.145 and 0.11
C=CC[C@@H](O)c1ccc(O)c(F)c1,-0.508 and -0.514,0.442 (inactive) and -0.907 (inactive),-0.6 (inactive) and -1.52 (inactive),-0.389 (inactive) and -1.67 (inactive),-0.471 and -1.19,0.336 (inactive) and 1.94 (inactive),-0.0329 and -0.0221,-2.36 and -0.702,-1.4 and -0.883,-0.384 and -0.381
CO[C@H]1COC(=O)CC=C[C@@H](C)COC(=O)[C@@H](OCc2ccccc2)C=C[C@@H]1C,1.47,-0.744 (inactive),-1.31 (inactive),-0.855 (inactive),-0.404,0.973 (inactive),-0.353,2.02,-0.294,-0.135
C[C@@H]1CC[C@H]2C(=O)NC[C@@H](O)CN2[C@H]1c1ccc(Br)cc1,-0.0838 and -0.473,-0.77 (inactive) and 0.443 (inactive),-0.0565 (inactive) and -0.0682 (inactive),-0.451 (inactive) and 0.389 (inactive),0.759 and -0.129,0.0565 (inactive) and 0.377 (inactive),-0.136 and -0.253,0.561 and -0.0536,-0.0857 and -0.344,-0.171 and -0.0356
COC(=O)C1=C(C)N(Cc2ccccc2)C2=C3C(=O)CCC[C@@H]3[C@@](O)(C(=O)OC)C(=O)N2[C@@H]1c1ccccc1,0.749 and -0.121,0.494 (inactive) and -0.978 (inactive),-1.66 (inactive) and -4.18 (inactive),-2.01 (inactive) and -2.52 (inactive),0.0102 and 0.0556,0.821 (inactive) and 0.754 (inactive),0.182 and -0.0863,0.637 and 0.433,0.602 and -0.239,-0.177 and 0.108
CCCCCN1CC=CC23O[C@@H]4C=CCCOC(=O)C4[C@H]2C(=O)N(C(C)CO)[C@@H]3C1=O (stereo not given in full),0.432 and 0.967,-0.772 (inactive) and 0.61 (inactive),-0.328 (inactive) and 0.278 (inactive),-1.48 (inactive) and 0.779 (inactive),1.01 and 2.94,1.78 (inactive) and 1.58 (inactive),-0.401 and 0.157,0.157 and 0.362,0.311 and 0.388,-0.386 and -0.253
CCN1C(=O)[C@H]2[C@H]3[C@H](O)[C@H](O)CC(=NNC(=O)OCc4ccc(OC)cc4)[C@H]3CC[C@H]2C1=O,0.0536,0.523 (inactive),-0.312 (inactive),0.41 (inactive),0.677,-0.17 (inactive),0.656,-0.283,-0.143,0.0004
CCCC[C@@H]1CN2[C@H](c3ccc(Br)cc3)[C@@H](C)CC[C@H]2C(=O)O1,-0.214 and 0.499,-0.156 (inactive) and -0.142 (inactive),-19.4 (active) and -17.4 (active),-0.269 (inactive) and -0.224 (inactive),-0.461 and -0.18,0.298 (inactive) and 0.24 (inactive),-0.234 and -0.145,0.16 and 0.31,-0.391 and -0.433,-0.174 and -0.137
CCOC(=O)C[C@H]1[C@H](OC(=O)c2ccccc2-c2ccccc2)[C@@H](NC(=O)Cc2ccc(OC)cc2)c2cc(OCCCO)ccc2N1C(=O)c1ccc2ccccc2n1,-0.557 and 0.587,-0.321 (inactive) and -0.249 (inactive),-0.0002 (inactive) and -0.478 (inactive),-0.411 (inactive) and 0.456 (inactive),0.347 and 0.379,2.43 (inactive) and 1.41 (inactive),-0.0953 and 0.0397,0.248 and 0.329,0.0452 and 0.418,-0.0107 and 0.182

# — PubChem BioAssay
